Compounds without any hit were thinned out: in the full panel of roughly 83,000, 20% have a hit.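 Negative percent growth values reflect cell death: -40 means 40% of the cells present at the start died, and -100 means all died.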 Unmarked numbers belong to inactive results. Activity calls are given as the source filed them. How the source made its calls: active means growth percent below 10; inactive means the rest.

Test in all cases: NCI-60 one-dose screen, 48 h (100 = growth as untreated, 0 = no growth, -100 = all killed)
Common to all, as to conditions: 10 µM unless noted

Assay [1] has as its system SR leukemia.
The subject of assay [2] is RPMI-8226 leukemia.
The subject of assay [3] is OVCAR-8 ovarian.
For assay [4], the system named is OVCAR-5 ovarian.
In assay [5] the test system is OVCAR-4 ovarian.
Assay [6] has as its system SK-OV-3 ovarian.
In assay [7] the test system is IGROV1 ovarian.
The test system of assay [8] is OVCAR-3 ovarian.
The test system of assay [9] is HS 578T breast.
The test system of assay [10] is NCI/ADR-RES ovarian.

In the case of `Brc1ccc(-c2[nH]ncc2-c2c[nH]c3ccccc23)cc1`, the growth in assay [1] was 100%; in assay [2] it was 81.8%; in assay [3], 96.4%; in assay [4] it was 97.7%; in assay [5] it was 86.3%; in assay [6] it was 103%. The growth in [7] was 91.1%; in assay [8], 97.3%; in [9] it was 88.3%; in assay [10], 101%.

Take `S=c1[nH]nc(-c2cc3ccc2CCc2ccc(cc2)CC3)n1C1CC1`: the growth is 109% in assay [1]; 106% in assay [2]; 107% in [3]; 99.1% in assay [4]; 89.4% in [5]; 113% in [6]. Moreover, the growth in [7] is 101%; in assay [8] it was 108%; in assay [9], 101%; in [10], 103%.

For `CCCCCCCCCCCC(=O)NCCC[N+](C)(C)CC(=O)[O-]`, the growth was 68.8% in assay [1]; 93.2% in assay [2]; 96.9% in assay [3]; 90.2% in [4]; 97.7% in assay [5]; 103% in [6]. Also, the growth in [7] was 76.7%; in assay [8] it was 99.8%; in assay [9], 105%; in [10], 102%.

With `COc1ccc(-c2nc(/C=N/Nc3cc(C)nc4ccc(Br)cc34)c(C)o2)cc1`, the growth in assay [1] was -21% (active); in [2], -54.5% (active); in assay [3], -53.3% (active); in assay [4], -97.5% (active); in assay [5], -94.9% (active); in [6] it was 93.2%. For the same compound, the growth in assay [7] is -80.5% (active); in assay [8], -96.6% (active); in assay [9], -44.4% (active); in assay [10], -65.9% (active).

On to `COc1ccc(C(=O)N2NC(=O)/C(=C/c3cn(-c4ccccc4)nc3-c3ccccc3)N=C2c2ccccc2)cc1`, for which the growth is 99.9% in assay [1]; 102% in [2]; 105% in assay [3]; 111% in assay [4]; 101% in assay [5]; 107% in assay [6]. Moreover, the growth in assay [7] was 98.6%; in [8] it was 115%; in [9], 97.3%; in [10], 106%.

Take `COc1cc2c(c(OC)c1OC)-c1ccc(N)c(=O)cc1[C@@H](NC(C)=O)CC2`: the growth in assay [1] was 20%; in assay [2] it was 27.2%; in [3], 16.6%; in assay [4], 40.5%; in [5] it was 51%; in assay [6], 23.9%. Besides, the growth in assay [7] was 1.05% (active); in [8], -54.2% (active); in assay [9], 19.6%; in assay [10], 75.6%.

On to `CCO/C=N/C1=C(C#N)C(c2ccc(Cl)cc2)c2c(c3ccc(C)cc3[nH]c2=O)O1` (stereo not given), for which the growth in assay [1] is 86.7%; in [2], 30.2%; in [3] it was 89.7%; in assay [4], 83.1%; in assay [5] it was 85%; in [6], 85.7%. In addition, the growth was 68.4% in assay [7], 103% in assay [8], 48.8% in [9] and 96.1% in [10].

`O=c1ccn(-c2ncnc3nc[nH]c23)cc1`: the growth in assay [1] was 86.2%; in [2], 76.4%; in [3], 101%; in assay [4], 93.8%; in assay [5] it was 93.3%; in assay [6], 84.8%. Besides, the growth in assay [7] is 88%; in assay [8] it was 88.3%; in assay [9] it was 81.7%; in assay [10], 97.6%.

As to `O=C(CCl)N(C1CCCCC1)C1CCCCC1`, the growth in [1] is 100%; in assay [2], 112%; in assay [3], 104%; in assay [4], 111%; in assay [5] it was 89.7%; in assay [6], 117%. The growth in [7] was 96.7%; in [8], 114%; in [9], 105%; in assay [10] it was 105%.

Regarding `CCN1C(=O)N(CC)C2C1NN=c1s/c(=C\c3cccnc3)c(=O)n12` (stereo not given), the growth is 15.1% in assay [1]; 47.5% in assay [2]; 35.8% in assay [3]; 42.1% in [4]; 44.1% in [5]; 42.7% in [6]. The growth in [7] was 30.7%; in [8] it was -22.9% (active); in assay [9], 19.7%; in [10], 16.2%.

Take `CCN(CC)c1ccc(N=O)cc1`: the growth in assay [1] was 26.5%; in [2] it was 91.3%; in assay [3], 55.4%; in [4], 103%; in assay [5], 66.7%; in assay [6], 96%. The growth in [7] is 15%; in assay [8], 28.5%; in assay [9] it was 93%; in assay [10], 52%.

For the compound `Cc1nn(-c2ccc(Cl)cc2)c2ncnc(N/N=C/c3cccc([N+](=O)[O-])c3)c12`, the growth in [1] is 51.3%; in assay [2] it was 66.3%; in assay [3] it was 99.7%; in [4] it was 106%; in assay [5], 94.5%; in [6], 104%. Also, the growth in assay [7] was 94.7%; in assay [8], 8.17% (active); in assay [9], 99.3%; in [10] it was 105%.

On to `CC(C)CC1NC(C)(C)CO1` (stereo not given), for which the growth in assay [1] was 124%; in [2], 103%; in [3], 105%; in assay [4], 114%; in assay [5] it was 111%; in assay [6], 110%. In addition, the growth in [7] is 112%; in [8], 106%; in assay [9] it was 142%; in assay [10] it was 104%.

As for `Cc1cc(N/N=C/c2nc(-c3ccccc3)oc2C)c2cc(Cl)ccc2n1`, the growth in assay [1] was -13.7% (active); in [2], -39.4% (active); in assay [3], -41.7% (active); in assay [4], -88.5% (active); in [5], -89.6% (active); in assay [6], 76.4%. The growth in assay [7] is -83.7% (active); in [8] it was -92.5% (active); in assay [9], -48.9% (active); in assay [10], -62.5% (active).

Turning to `CC(C)(C)OC(=O)NCCc1ccc(N=C=S)cc1`, the growth was 22.5% in assay [1]; 9.22% (active) in assay [2]; 86% in assay [3]; 82.7% in assay [4]; 76.9% in assay [5]; 97.1% in [6]. The growth was 71.8% in assay [7], 72.7% in assay [8], 92.3% in assay [9] and 75.6% in [10].

`CCOC(=O)c1ccc2c(c1)nc(-c1ccc(OCc3ccccc3)c(OC)c1)n2-c1cc(C(C)(C)C)[nH]n1`: the growth is 68.9% in [1]; 68.8% in assay [2]; 99.7% in assay [3]; 88.9% in assay [4]; 76.4% in assay [5]; 91.2% in assay [6]. Also, the growth was 83% in assay [7], 81.8% in assay [8], 82.2% in assay [9] and 89.1% in assay [10].

`O=c1[nH]c(NCc2ccccc2)nc2nc(Nc3ccc(NC(=S)Nc4ccccc4)cc3)nc(-c3ccc(O)cc3O)c12`: the growth in assay [1] was 67.5%; in assay [2], 90.8%; in assay [3], 87.4%; in assay [4], 111%; in assay [5], 114%; in [6] it was 97.9%. The growth was 70.3% in assay [7], 111% in [8], 88.1% in assay [9] and 106% in [10].

Turning to `c1cc2[nH]ncc2cc1-c1nc2ccc3[nH]ncc3c2c2c1CCC2`, the growth was 10.9% in assay [1]; 42.5% in assay [2]; 53.9% in [3]; 91.7% in [4]; 57.9% in assay [5]; 5.23% (active) in assay [6]. Further, the growth in [7] is 22.6%; in assay [8] it was 56.4%; in assay [9] it was 14.9%; in assay [10] it was 58.1%.

As to `COc1cccc(CC(C)=C(c2ccc(OCCN3CCCCC3)cc2)c2ccc(OCCN3CCCCC3)cc2)c1`, the growth in assay [1] was -41.2% (active); in [2], -45.8% (active); in assay [3], -50.3% (active); in [4], 24%; in assay [5], -49% (active); in [6] it was 76.9%. In addition, the growth in assay [7] is -10.5% (active); in assay [8], -40.7% (active); in [9] it was -50% (active); in [10] it was -13.3% (active).

For `O=C(O)c1cn(C2CC2)c2cc(N3CCN(C(=O)/C=C/c4ccc(Cl)cc4)CC3)c(F)cc2c1=O`, the growth is 79.7% in [1]; 70.7% in [2]; 80.5% in assay [3]; 91% in assay [4]; 81% in assay [5]; 66.4% in assay [6]. Also, the growth was 67.2% in assay [7], 78.8% in assay [8], 65.4% in [9] and 86.1% in assay [10].

For `Nc1nc(=O)c2ccccc2s1`, the growth is 109% in assay [1]; 94.8% in assay [2]; 121% in [3]; 99.6% in assay [4]; 125% in [5]; 104% in assay [6]. Moreover, the growth in [7] was 122%; in assay [8], 131%; in assay [9], 112%; in assay [10], 113%.

As to `CCCC(=O)Oc1ccc(/C(=C(\C)c2ccccc2)c2ccc(OCCN(CC)CC)cc2)cc1`, the growth in assay [1] is 28.2%; in assay [2], 55.4%; in assay [3] it was 83.3%; in [4] it was 88.7%; in assay [5], 86.6%; in [6], 91.7%. Also, the growth in [7] is 90.7%; in [8], 94.9%; in [9], 42.6%; in [10] it was 86.7%.

On to `Cn1ccc(=O)c(S(N)(=O)=O)c1`, for which the growth is 72.5% in assay [1]; 66.5% in [2]; 101% in assay [3]; 94.3% in [4]; 95.8% in assay [5]; 126% in assay [6]. Further, the growth in assay [7] was 124%; in [8], 112%; in [9], 104%; in assay [10], 94.8%.

On to `CCCCCCCCCCCCCCCCCCNC(=O)[C@H]1CSC(c2cccs2)N1` (stereo not given in full), for which the growth in assay [1] is -41.2% (active); in assay [2], -51.1% (active); in [3], -23% (active); in assay [4], -54.1% (active); in [5] it was 42.2%; in [6], 39.7%. Further, the growth was 2.04% (active) in assay [7], -17.3% (active) in assay [8], -31.7% (active) in assay [9] and -45.3% (active) in assay [10].

Regarding `COc1ccc(NC(=O)CSc2nc(-c3ccc(OC)c(OC)c3)cc(-c3cc(OC)c(OC)c(OC)c3)n2)cc1`, the growth was 104% in assay [1]; 78.2% in assay [2]; 94.2% in [3]; 99.1% in assay [4]; 106% in assay [5]; 109% in assay [6]. Also, the growth was 122% in assay [7], 114% in [8], 90.8% in [9] and 98.7% in [10].

Take `NC1=C(/C(N)=N/O)C(c2ccccc2)c2ccc3ccccc3c2O1` (stereo not given): the growth in assay [1] was 34.9%; in assay [2], 19.1%; in assay [3] it was 17.2%; in assay [4], 29.6%; in assay [5], 47.5%; in assay [6], 55.2%. In addition, the growth in [7] is 29%; in assay [8], -3.21% (active); in assay [9], 13.4%; in [10], -1.33% (active).

Turning to `CCN(CC)c1ccc2[nH]c3c(C(N)=O)cc(=O)c(=O)c=3oc2c1`, the growth is 5.09% (active) in assay [1]; -1.62% (active) in [2]; 0.295% (active) in assay [3]; 15.1% in [4]; 2.07% (active) in [5]; 19.9% in assay [6]. Further, the growth in assay [7] was -44.4% (active); in [8], -35.9% (active); in [9], 2.92% (active); in assay [10], -0.316% (active).

For the compound `CCOC(=O)C1C(=O)C=C(c2ccc(OC)cc2)CC1c1sc(N(C)Cc2ccccc2)nc1Cl` (stereo not given), the growth in assay [1] was 81%; in assay [2] it was 63.9%; in assay [3], 80.9%; in assay [4], 86.2%; in assay [5], 78.2%; in assay [6] it was 90%. The growth was 104% in assay [7], 87.5% in assay [8], 49.2% in [9] and 88.2% in [10].
